{"source": "PubChem BioAssay AID489037", "about": "(National Center for Advancing Translational Sciences (NCATS), 2010)", "note": "Values joined by “and” are separate entries in the source; they are usually repeats but may differ in a detail not shown here. Equal values may be shown once. Results filed as inconclusive are left out. Some compounds were tested as several samples or in several runs, with calls that do not always agree. Active and inactive are the calls of the source. Calls follow the shape of the dose curve; as a rule, active = well fitted inhibition curve with a large enough effect; inconclusive = small, poorly fitted or top-dose-only effect, or effect the other way; inactive = no such curve, though single readings can be large or run the other way."}
{"molecular_target": "Nuclear receptor ROR-gamma (Mus musculus) (UniProt P51450)", "sequence (P51450 whole entry, looked up, the tested form may be a part)": "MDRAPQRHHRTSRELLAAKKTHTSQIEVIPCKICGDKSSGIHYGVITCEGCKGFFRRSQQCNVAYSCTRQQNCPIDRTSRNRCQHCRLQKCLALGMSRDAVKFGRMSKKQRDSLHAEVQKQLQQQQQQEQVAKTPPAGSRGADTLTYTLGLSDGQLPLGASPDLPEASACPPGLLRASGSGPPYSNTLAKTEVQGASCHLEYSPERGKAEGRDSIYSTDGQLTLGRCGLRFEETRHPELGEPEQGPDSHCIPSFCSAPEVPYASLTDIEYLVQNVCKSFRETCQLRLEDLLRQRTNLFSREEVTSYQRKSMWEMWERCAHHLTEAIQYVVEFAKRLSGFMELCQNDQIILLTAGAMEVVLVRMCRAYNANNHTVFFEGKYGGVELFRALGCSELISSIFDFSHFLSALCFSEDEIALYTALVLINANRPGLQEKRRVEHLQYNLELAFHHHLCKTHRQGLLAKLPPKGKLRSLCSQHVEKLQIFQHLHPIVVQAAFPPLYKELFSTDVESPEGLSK", "assay": "Secondary confirmation assay for inhibitors of ROR gamma transcriptional activity", "settings": "Drosophila S2 Gal4-RORgamma UAS-luciferase reporter, 20 h; series mostly up to 92.2 µM; activity change, negative = inhibition: at the top concentration", "how_it_was_run": "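Drosophila Schneider cells stably expressing Gal4-DBD/ROR gamma fusion (metallothionein promoter) with UAS-Photinus luciferase reporter. Compound preincubated 1 hr, then copper sulfate 700 uM final added; 20 hr at ambient temperature, luminescence read.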"}
{"smiles": "COc1ccccc1CNC(=O)[C@@H](NC(=O)C1CCN(C(=O)[C@@H]2CCCN2C(=O)OC(C)(C)C)CC1)C(C)C", "Potency": "12.9 µM (active)"}
{"smiles": "CN1CCN(C(=O)CCN2C(=O)/C(=C\\c3ccccc3F)SC2=S)CC1", "Potency": "18.2 µM (active)"}
{"smiles": "CC(C)(C)c1ccc(S(=O)(=O)Nc2ccc(C(O)(C(F)(F)F)C(F)(F)F)cc2)cc1", "Potency": "20.4 µM (active)"}
{"smiles": "COc1cc(O)c(C(CC(=O)N2CCCCC2)c2ccc(OC)c(OC)c2)c(OC)c1", "note": "(centres undefined)", "activity change, negative = inhibition": "-14.4% (inactive)"}
{"smiles": "COc1cc(O)c(C(CC(=O)N(C)c2cccc(C)c2)c2ccc3c(c2)OCO3)c(OC)c1", "note": "(centres undefined)", "activity change, negative = inhibition": "-23.4% (inactive)"}
{"smiles": "COc1cc(OC)c(C(c2ccccc2)C(C)(C)C(=O)N2CC(C)CC(C)C2)c(OC)c1", "note": "(centres undefined)", "Potency": "5.12 µM (active)"}
{"smiles": "Cc1cc(C)c2[nH]c(C(=O)Nc3ccc4c(c3)OCO4)cc2c1", "Potency": "0.257 µM (active)"}
{"smiles": "C[C@H]1O[C@@H](O[C@H]2[C@@H](O)C[C@@H](O[C@H]3[C@@H](O)C[C@H](O[C@H]4CC[C@@]5(C)[C@H](CC[C@@H]6[C@@H]5CC[C@]5(C)[C@@H](C7=CC(=O)OC7)CC[C@]65O)C4)O[C@@H]3C)O[C@@H]2C)C[C@H](O)[C@@H]1O", "Potency": "1.44 µM (active)"}
{"smiles": "COc1cc(O)c(C(CC(=O)N2CCCC(C(=O)N3CCCCC3)C2)c2ccc3c(c2)OCO3)c(OC)c1", "note": "(centres undefined)", "activity change, negative = inhibition": "30% (inactive)"}
{"smiles": "CCC1CCCN(C(=O)CC(c2ccc3c(c2)OCO3)c2c(O)cc(OC)cc2OC)C1", "note": "(centres undefined)", "Potency": "3.23 µM (active)"}
{"smiles": "CCOC(=O)c1sc(NC(=O)c2cc3c(s2)CCC(C)C3)nc1C", "note": "(centres undefined)", "Potency": "0.144 µM (active)"}
{"smiles": "CCC(=O)C1CCCN(C(=O)CC(c2ccc3c(c2)OCO3)c2c(O)cc(OC)cc2OC)C1", "note": "(centres undefined)", "activity change, negative = inhibition": "2.25% (inactive)"}
{"smiles": "COc1cc(O)c(C(CC(=O)NCc2ccccc2)c2ccc3c(c2)OCO3)c(OC)c1", "note": "(centres undefined)", "activity change, negative = inhibition": "8.94% (inactive)"}
{"smiles": "COc1cc(O)c(C(CC(=O)N2CCCC(C)C2)c2ccc(-c3ccccc3)cc2)c(OC)c1", "note": "(centres undefined)", "activity change, negative = inhibition": "-26% (inactive)"}
{"smiles": "COc1cc(O)c(C(CC(=O)N2CCc3ccccc3C2)c2ccc3c(c2)OCO3)c(OC)c1", "note": "(centres undefined)", "activity change, negative = inhibition": "-29.7% (inactive)"}
{"smiles": "Cc1ccc(OCCCC(=O)Nc2nc3ccccc3[nH]2)cc1", "Potency": "7.24 µM (active)"}
{"smiles": "CC1CCCN(C(=O)CC(c2ccc3c(c2)OCO3)c2ccc(O)cc2O)C1", "note": "(centres undefined)", "activity change, negative = inhibition": "-7.31% (inactive)"}
{"smiles": "O=C(/C=C/c1ccc(S(=O)(=O)N2CCOCC2)cc1)NC(=S)Nc1ccc(N2CCOCC2)cc1", "Potency": "2.04 µM (active)"}
{"smiles": "Cc1ccc(C(=O)O/N=C/c2ccc(N(C)C)cc2)cc1", "Potency": "32.3 µM (active)"}
{"smiles": "COc1ccc(-c2c[n+]3c(n2-c2ccc(C)cc2)CCCCC3)cc1", "Potency": "11.5 µM (active)"}
{"smiles": "COc1cc(O)c(C(CC(=O)N2CCCC(C(C)C)C2)c2ccc3c(c2)OCO3)c(OC)c1", "note": "(centres undefined)", "Potency": "25.7 µM (active)"}
{"smiles": "COCC1CCCCN1C(=O)c1cc(COc2ccc3ncccc3c2)on1", "note": "(centres undefined)", "Potency": "11.5 µM (active)"}
{"smiles": "O=S(=O)(c1ccc(NC(=S)N/N=C/c2ccc(Oc3ccccc3)cc2)cc1)N1CCOCC1", "Potency": "1.15 µM (active)"}
{"smiles": "COc1cc(O)c(C(CC(=O)N2CCCC(C)C2)c2cccs2)c(OC)c1", "note": "(centres undefined)", "Potency": "7.24 µM (active)"}
{"smiles": "COc1cc(O)c(C(CC(=O)N2CCC(Cc3ccccc3)CC2)c2ccc(OC)c(OC)c2)c(OC)c1", "note": "(centres undefined)", "activity change, negative = inhibition": "7.01% (inactive)"}
{"smiles": "COc1ccc(-c2nnc(-c3ccc(N(C)C)cc3)o2)cc1", "Potency": "1.29 µM (active)"}
{"smiles": "O=C(CCCOc1ccccc1)Nc1nc2ccccc2[nH]1", "Potency": "7.24 µM (active)"}
{"smiles": "COc1ccc(C(CC(=O)N2CCCC(C)C2)c2c(O)cc(OC)cc2OC)cc1", "note": "(centres undefined)", "Potency": "2.29 µM (active)"}
{"smiles": "CC(C)(C)c1ccc(-c2noc(CCC(=O)Nc3cccnc3)n2)cc1", "Potency": "0.257 µM (active)"}
{"smiles": "COc1cc(O)c(C(CC(=O)N2CCC(C)CC2)c2ccc(C)cc2)c(OC)c1", "note": "(centres undefined)", "Potency": "14.4 µM (active)"}
{"smiles": "COc1cc(O)c(C(CC(=O)N2CCCCC2)c2ccc3c(c2)OCO3)c(OC)c1", "note": "(centres undefined)", "Potency": "20.4 µM (active)"}
{"smiles": "Cc1ccc(-c2cn(-c3ccccc3)c3[n+]2CCCS3)cc1", "Potency": "28.8 µM (active)"}
{"smiles": "COc1cc(O)c(C(CC(=O)N(Cc2ccccc2)Cc2ccccc2)c2ccc3c(c2)OCO3)c(OC)c1", "note": "(centres undefined)", "activity change, negative = inhibition": "-6.12% (inactive)"}
{"smiles": "COc1cc(O)c(C(CC(=O)N2CCC[C@H](C)C2)c2ccc3c(c2)OCO3)c(OC)c1", "note": "(some centres undefined)", "Potency": "9.11 µM (active) and 3.23 µM (active) and inactive"}
